CYP2C9 activ = activators of human CYP2C9. recombinant CYP2C9, luciferin-H conversion, luminescence; hits give high values; factor 1 = untreated enzyme, 0 = blocked. activation factor at 5 µM. hit rate 1.4% among 96,000. AID 1024;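 active means activation factor of 2 or more for CYP2C9 at a 5 µM dose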
CYP2C19 activ = activators of human cytochrome P450 2C19; activation factor at 5 µM; P33261; recombinant CYP2C19, luciferin-H EGE luminescence; hits give high values; 0 = fully inhibited enzyme, 1 = untreated enzyme; 96,000 tested, under 10 active; AID 1025;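 active means activation factor of at least 2 at 5 µM in the primary screen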
Target sequence (P33261 whole entry, looked up): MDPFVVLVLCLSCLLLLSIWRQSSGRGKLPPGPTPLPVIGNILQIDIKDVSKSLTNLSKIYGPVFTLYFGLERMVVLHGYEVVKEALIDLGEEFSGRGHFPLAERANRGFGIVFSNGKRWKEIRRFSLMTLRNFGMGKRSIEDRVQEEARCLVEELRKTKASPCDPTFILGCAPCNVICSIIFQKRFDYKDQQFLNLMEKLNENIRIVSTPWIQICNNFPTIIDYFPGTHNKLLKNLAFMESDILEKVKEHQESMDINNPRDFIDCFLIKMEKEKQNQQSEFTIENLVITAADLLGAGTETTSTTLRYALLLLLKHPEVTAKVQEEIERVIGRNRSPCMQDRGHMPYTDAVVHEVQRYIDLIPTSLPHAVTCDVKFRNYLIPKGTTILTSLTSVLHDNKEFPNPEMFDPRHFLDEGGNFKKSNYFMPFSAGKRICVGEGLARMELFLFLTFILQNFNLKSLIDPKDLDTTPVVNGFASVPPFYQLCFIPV
DAT uptake mod = human DAT dopamine uptake with cocaine, either direction | Q01959 | LLC-PK1 hDAT cells, [14C]-dopamine uptake with cocaine IC80; actives deviate in either direction | B-score at 10 µM | hit rate 1.3% among 110,000 | AID 449768;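 active means Z score or B-score, a plate-position-corrected score, falls beyond the plate's 99.7% confidence bounds, in either direction; inactive means both scores lie inside the 99.7% bounds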
D1 allo mod = D1 dopamine receptor (human) allosteric modulation; HEK293 D1, CRE-luciferase, dopamine EC30 potentiation; actives deviate in either direction; B-score at 10 µM; hit rate 5.9% among 58,000;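 active means luminescence count or its row- and column-corrected plate score outside the 99.7% band of the plate's sample wells, on either side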
CYP2C19 inhib = human CYP2C19 inhibition; P33261; inhibition, % at 5 µM; hit rate 21% among 96,000; CYP2C19 Supersomes, luciferin-H EGE luminescence, 30 min;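 active means CYP2C19 inhibition above a set limit at 5 µM in the primary screen, cut at about 50% in these data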
CYP2C9 inh = inhibitors of human CYP2C9 | P11712 | CYP2C9 Supersomes, luciferin-H conversion, luminescence | inhibition, % at 5 µM | hit rate 20% among 96,000;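 active means blocking of liver enzyme CYP2C9 beyond about 50% at 5 µM, limit read from the data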
Of the large screens only hits and unclear results are named; the others gave an inactive call. Hits are enriched below; roughly 28% of the tested compounds scored in any of these assays.

NC(=O)c1ccc(C2SCC(=O)N2Cc2ccccc2)cc1 (stereo not drawn)	none
c1ccc(Cc2nnc3sc(-c4ccncc4)nn23)cc1	CYP2C19 inhib 96.2, CYP2C9 inh 51.6
Clc1ccc(-c2cnc(Oc3ccccc3)nc2)cc1	none (no result: D1 allo mod)
O=C(Nc1cnn(Cc2ccc(Cl)cc2)c1)c1cnccn1	CYP2C9 inh 62 (no result: D1 allo mod)
Cc1ccc2c(c1)C1(OCCO1)C(=O)N2	none (no result: D1 allo mod)
COc1ccc(C2C3=C(CC(C)(C)CC3=O)Oc3ncn(Cc4ccccc4)c(=N)c32)cc1 (stereo not drawn)	none (no result: D1 allo mod)
COC(=O)c1sccc1NC(=O)CSc1ccccc1NS(=O)(=O)c1ccccc1Cl	CYP2C9 inh 87 (no result: D1 allo mod)
CCOC(=O)N1CCC(NC(=O)c2cc3sccc3n2CC)CC1	none
CCOC(=O)C1CCCN(C(=O)CCn2nc(-c3ccccc3)ccc2=O)C1 (stereo not drawn)	none (no result: DAT uptake mod)
CS(=O)(=O)N1CCc2cc(-c3csc(NC(=O)C(c4ccccc4)c4ccccc4)n3)ccc21	CYP2C9 inh 58 (no result: D1 allo mod)
c1ccc(Cn2ncc3c(N4CCCCC4)ncnc32)cc1	CYP2C19 inhib 67.4
CC(C)(C)[C@H]1C=C(C(=O)O)O[C@@H](OCc2ccc(CO)cc2)C1	none (no result: CYP2C9 activ, CYP2C19 activ, D1 allo mod, CYP2C19 inhib, CYP2C9 inh)
CCOC(=O)c1c(-n2c(C)cc(C=O)c2C)sc2c1CCCC2	CYP2C9 inh 61 (no result: D1 allo mod)
CCC1=C(OC(=O)c2ccccc2)C(C)(C)C(c2ccccc2)OC1=O (stereo not drawn)	none (no result: D1 allo mod)
CCOC(=O)C1=C(C)N(CCCCCC(=O)O)C(=O)NC1c1ccccc1OC(=O)c1cccs1 (stereo not drawn)	none (no result: CYP2C9 activ, CYP2C19 activ, D1 allo mod, CYP2C19 inhib, CYP2C9 inh)
Cc1ccc(Cl)cc1N1CCN(C(=O)c2cn(C)c(=O)c3c2c2ccccc2n3C)CC1	CYP2C19 inhib 86, CYP2C9 inh 96
COCC(C)NC(=O)c1cc(-c2ccccc2OC)on1 (stereo not drawn)	CYP2C9 activ 2.5
Cc1cccc(OCCCOc2cccc3cccnc23)c1C	CYP2C19 inhib 56 (no result: D1 allo mod)
CCO[C@H]1OC(C(=O)NCc2ccccc2)=C[C@@H](c2ccc(Br)cc2)[C@@H]1CCCO	none (no result: CYP2C9 activ, CYP2C19 activ, D1 allo mod, CYP2C19 inhib, CYP2C9 inh)
O=C(COc1c(F)c(F)cc(F)c1F)NC(=O)NC1CCCC1	none
COC(=O)c1cc2ccsc2n1CC(=O)Nc1cc(Cl)ccc1OC	CYP2C19 inhib 50.8
Cc1cccc(N(C(=O)Cn2nnc3ccccc32)C(C(=O)NC(C)(C)C)c2ccsc2)c1 (stereo not drawn)	none (no result: D1 allo mod)
C/C(CC(=O)Nc1ccc(Cl)c(Cl)c1)=N\NC(N)=S	CYP2C19 inhib 72 (no result: D1 allo mod)
Cc1cc(NS(=O)(=O)c2ccc(NC(=O)CCN3C(=O)c4ccccc4C3=O)cc2)no1	none (no result: D1 allo mod)
CC(C)(C)c1ccc(OC(=O)Cn2c(C(F)(F)F)nc3ccccc32)cc1	none (no result: DAT uptake mod, D1 allo mod)
CC(C)CC1CC(=O)OC1(C)C(=O)CSc1nc2ccccc2s1 (stereo not drawn)	none (no result: D1 allo mod)
COc1cccc(CSc2nnc(CSc3nc4nc(C)cc(C)n4n3)s2)c1	CYP2C19 inhib 97.8 (no result: D1 allo mod)
Cc1cc(OCC(=O)Nc2ccncc2)cc(C)c1Br	CYP2C19 inhib 99.5, CYP2C9 inh 99.0 (no result: D1 allo mod)
Cc1onc(-c2ccccc2)c1C(=O)Nc1nnc(-c2ccncc2)s1	CYP2C19 inhib 61, CYP2C9 inh 99
O=C(/C=C/c1ccccc1)N1CCN(CC(O)COc2ccccc2)CC1 (stereo not drawn)	none (no result: D1 allo mod)
Cc1c(C(=O)O)sc2nc3n(c(=O)c12)CCC(C)CC3 (stereo not drawn)	none (no result: CYP2C9 activ, CYP2C19 activ, CYP2C19 inhib, CYP2C9 inh)
Cc1ccc(CNC(=O)CCc2ccc(S(=O)(=O)NC3CCCCC3)cc2)cc1	CYP2C19 inhib 51.5, CYP2C9 inh 69.4 (no result: D1 allo mod)
O=C(NC1CS(=O)(=O)CC1NCc1ccccc1)c1ccccc1 (stereo not drawn)	none
COc1cc(-c2nc(S(=O)(=O)c3ccc(C)cc3)c(N(C)C)o2)cc(OC)c1OC	CYP2C9 inh 56
O=C(O)C1CCN(c2nc(-c3ccccc3)nc3c2oc2ccccc23)CC1	none
CCOC(=O)CN1C(=O)N[C@@H](CCc2ccccc2)C(C(C)=O)=C1C	none (no result: CYP2C9 activ, CYP2C19 activ, D1 allo mod, CYP2C19 inhib, CYP2C9 inh)
CCOC(=O)C1CCN(C(=O)CC(C)c2ccccc2)CC1 (stereo not drawn)	none
COc1ccc(CC(=O)Nc2nnc(SCc3ccccc3)s2)cc1S(=O)(=O)N1CCOCC1	CYP2C19 inhib 91, CYP2C9 inh 90 (no result: D1 allo mod)
O=C(COc1ccc(Br)cc1)Nc1ccc([N+](=O)[O-])cn1	none (no result: D1 allo mod)
O=C(CCCN1C(=O)C2CCCCN2C1=O)N1CCN(c2ccc([N+](=O)[O-])cc2)CC1 (stereo not drawn)	none (no result: D1 allo mod)
COc1ccc(-c2csc(NC(=O)CSc3nc(C)cs3)n2)cc1	none (no result: CYP2C9 activ, CYP2C19 activ, D1 allo mod, CYP2C19 inhib, CYP2C9 inh)
N#Cc1ccc(C(c2nnnn2Cc2ccccc2)N2CCCC2)cc1 (stereo not drawn)	DAT uptake mod -9.3 (no result: D1 allo mod)
Cc1ccc(C)c(-c2csc(N)c2C(=O)OC(C)C)c1	CYP2C19 inhib 69, CYP2C9 inh 67 (no result: D1 allo mod)
Cc1nnc(N(CCC#N)CCC#N)s1	none
CCOC(=O)C1=C(CC)Nc2ccccc2N=C1NC(=O)c1cc(S(=O)(=O)N(C)C)ccc1Cl	CYP2C9 inh 68 (no result: D1 allo mod)
COc1ccc(N2C3=[N+](CC2(C)O)c2ccccc2CC3)cc1 (stereo not drawn)	none
CN(Cc1ccccc1)C(=O)CNC(=O)Cn1cnc2ccccc2c1=O	none
CCOC(=O)c1ccccc1NC(=O)CSc1nnc(C(C)C)n1CC	none (no result: CYP2C9 activ, CYP2C19 activ, D1 allo mod, CYP2C19 inhib, CYP2C9 inh)
COc1ccc2c(c1)c(CC(=O)O)c(C)n2C(=O)c1ccc(Cl)cc1	DAT uptake mod 4.13 (no result: CYP2C9 activ, CYP2C19 activ, CYP2C19 inhib, CYP2C9 inh)
CCOc1ccc(NS(=O)(=O)c2ccc(NC(C)=O)c(OC)c2)cc1	CYP2C19 inhib 51.8 (no result: D1 allo mod)
O=c1[nH]c2cc(Cl)ccc2n1-c1ccccc1	CYP2C19 inhib 50.1
Cc1c(OCc2ccc(C(=O)O)o2)ccc2c3c(c(=O)oc12)CCC3	none
COC(=O)c1c(NC(=O)C2c3ccccc3Oc3ccccc32)sc(C)c1C	none (no result: D1 allo mod)
CCOC(=O)c1sc(NC(=O)C(CC)Sc2nnc3c4ccccc4n(CC)c3n2)nc1C (stereo not drawn)	D1 allo mod 4.18 (no result: CYP2C9 activ, CYP2C19 activ, DAT uptake mod, CYP2C19 inhib, CYP2C9 inh)
Cc1ccccc1NC(=S)C1=C(O)c2sccc2N(C)S1(=O)=O	CYP2C9 inh 72 (no result: D1 allo mod)
Cc1cccc(NC(=O)NCCc2c[nH]c3ccccc23)c1	CYP2C19 inhib 93 (no result: D1 allo mod)
C#Cc1ccc([C@H]2C=C(C(=O)N3CCN(Cc4ccccc4)CC3)O[C@@H](OCC)[C@@H]2CCCO)cc1	DAT uptake mod 2.7 (no result: CYP2C9 activ, CYP2C19 activ, D1 allo mod, CYP2C19 inhib, CYP2C9 inh)
CC1CC(C)CN(Cc2nc3c(c(=O)n(C)c(=O)n3C)n2Cc2ccccc2Cl)C1 (stereo not drawn)	none (no result: CYP2C9 activ, CYP2C19 activ, DAT uptake mod, CYP2C19 inhib, CYP2C9 inh)
COc1ccc(C(=O)Nc2ccccc2N2CCN(C(=O)C(C)C)CC2)cc1Cl	none (no result: CYP2C9 activ, CYP2C19 activ, D1 allo mod, CYP2C19 inhib, CYP2C9 inh)
O=C1CC(Sc2ncccn2)C(=O)N1c1ccccc1C(F)(F)F (stereo not drawn)	CYP2C19 inhib 59
Cc1cc(C)cc(NC(=O)c2nccnc2C(=O)O)c1	none (no result: D1 allo mod)
N#Cc1c(C(F)(F)F)cc(-c2ccc(Cl)c(Cl)c2)nc1SCCN1CCOCC1	none (no result: D1 allo mod)
O=C(NCc1ccccc1)C12CN(Cc3ccccc3)CC1C(c1cccc([N+](=O)[O-])c1)=NO2 (stereo not drawn)	CYP2C19 inhib 74 (no result: D1 allo mod)
O=C(COC(=O)CSCC(=O)N1CCCCC1)NCc1ccc(F)cc1	CYP2C19 inhib 51
c1ccc(CN2CCN(c3nc(-c4ccccc4)nc(-n4ccnc4)n3)CC2)cc1	CYP2C9 inh 57
c1ccc(Cc2nnc3sc(-c4cccnc4)nn23)cc1	CYP2C19 inhib 98.4, CYP2C9 inh 63.5
Cc1cc(NC(=O)CSc2ccc3nnc(-c4cccs4)n3n2)no1	CYP2C9 inh 75.2
